The structures appear in SMILES notation. Some structures have more than one record in an assay (separate samples or runs), and their calls can disagree. Activity calls are given as the source filed them. How the source made its calls: active means hit-call score of the fitted dose curve at least 0.9, where 1 is the maximum; inactive means score below 0.9.

The target of the experiment is Heat shock factor protein 1 (Homo sapiens) (UniProt Q00613). The experiment can be described thus: ATG_HSE_CIS: Attagene CIS-FACTORIAL HepG2 Assay for human Heat Shock Transcription Factor 1 (HSE) (AID 2282953). The settings on record: HepG2 HSE cis-reporter, Attagene RNA transcription; actives raise or lower the signal. As to the method: ATG_CIS is a cell-based, multiplexed-readout assay that uses HepG2, a human liver cell line, with measurements taken at 24 hours after chemical dosing in a 24-well plate.ATG_HSE_CIS is one of 52 assay component(s) measured or calculated from the ATG_CIS assay. It is designed to make measurements of mRNA induction, a form of inducible reporter, as detected with fluorescence intensity signals by Reverse transcription polymerase chain reaction (RT-PCR) and Capillary electrophoresis technology.Data from the assay component ATG_HSE_CIS was analyzed into 1 assay endpoint. This assay endpoint, ATG_HSE_CIS, was analyzed with bidirectional fitting relative to DMSO as the negative control and baseline of activity. Using a type of inducible reporter, measures of mRNA for gain or loss-of-signal activity can be used to understand the reporter gene at the transcription factor-level as they relate to the gene HSF1. Furthermore, this assay endpoint can be referred to as a primary readout, because this assay has produced multiple assay endpoints where this one serves a reporter gene function. To generalize the intended target to other relatable targets, this assay endpoint is annotated to the dna binding intended target family, where the subfamily is heat shock protein.
Heat shock factor protein 1 (Homo sapiens), sequence (Q00613 whole entry, looked up): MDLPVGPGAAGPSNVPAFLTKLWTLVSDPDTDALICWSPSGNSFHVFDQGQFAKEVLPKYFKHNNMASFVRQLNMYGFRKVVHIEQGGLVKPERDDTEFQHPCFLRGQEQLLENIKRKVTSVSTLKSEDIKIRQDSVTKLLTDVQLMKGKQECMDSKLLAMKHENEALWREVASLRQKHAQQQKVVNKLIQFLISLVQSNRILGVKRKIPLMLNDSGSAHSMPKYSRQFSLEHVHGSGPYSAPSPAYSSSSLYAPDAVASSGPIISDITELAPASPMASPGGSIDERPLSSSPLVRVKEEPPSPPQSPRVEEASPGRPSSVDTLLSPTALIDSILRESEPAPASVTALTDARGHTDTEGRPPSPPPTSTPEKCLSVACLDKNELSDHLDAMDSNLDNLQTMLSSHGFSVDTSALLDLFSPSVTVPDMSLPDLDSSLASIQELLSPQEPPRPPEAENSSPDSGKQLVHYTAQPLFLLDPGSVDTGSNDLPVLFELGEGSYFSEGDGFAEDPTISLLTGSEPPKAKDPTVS
Human liver HepG2 cells are transiently transfected with multiple reporter transcription units (MRTUs) in 6-well plates using FuGene 6 reagent (Roche; 3 ml FuGene/1 mg DNA). The MRTU constructs are regulated by a cis-regulating element (promoter). […] A major difference between the CIS and TRANS system is that in CIS activities of endogenous TFs are measured, whereas the TRANS assay evaluates changes in activities of exogenous, chimeric NR-Gal4 proteins. […] At the end of 24 hour incubation, total RNA was isolated using TriZol reagent (Invitrogen). The isolated RNA is then reverse-transcribed using oligo(dT) primer and Mo-MLV reverse transcriptase (Invitrogen) with DNAse I (Ambion) treatment for 30 min. The one-tenth of the produced cDNA was amplified by PCR using Taq DNA polymerase (Invitrogen) and two reporter sequence-specific primers. The PCR products were fluorescently labeled by primer extension with 6-arboxyfluorescein (6-FAM) 5'-labeled reporter sequence-specific primer (2 min at 95 C, 20 s at 68 C and 10 min at 72 C) and these products were digested with 5U of HpaI (New England Biolabs) for 2h at 37 C. The fragments were purified using Qiaquick PCR columns (Qiagen), analyzed on an ABI 3130xL genetic analyzer (Applied Biosystems) with peak positions identified by using a set of X-rhodamine (ROX)-labeled MapMarker1000 molecular weight standards (BioVentures). The raw capillary electrophoresis data was processed using Attagraph software (Attagene).
In the case of `CC1=C(C(=O)Nc2ccccc2)S(=O)(=O)CCO1`, the compound was called inactive.

Turning to `c1cc2c3c(cccc3c1)CC2`, the result was inactive.

In the case of `O=c1ssc(Cl)c1Cl`, the AC50 is 61.2 µM (active). For `O=P(OCC(Br)CBr)(OCC(Br)CBr)OCC(Br)CBr` (stereo not given), the outcome was inactive.

Take `Cc1ccc(C(=O)Cl)cc1`: the compound was classed as inactive.

`CC(C)(C)c1ccccc1OP(=O)(Oc1ccccc1)Oc1ccccc1`: the call was inactive. Still for that read-out and setting: next, `OCC1CO1` (stereo not given): “inactive”; `CC(Cl)CN(C)C` (stereo not given): “inactive”. Still for that read-out and setting: for `Nc1ccc([N+](=O)[O-])cc1Cl` the value was “inactive”; for `O=S(=O)(c1ccc(O)cc1)c1ccc(O)cc1`, “inactive”.

For `CCCCN(CC)C(=O)SCCC`, the outcome was inactive. Same read-out and setting: for `CCOC(=O)c1ccccc1N` the value was “inactive”; for `CCCCN(CCCC)SN(C)C(=O)Oc1cccc2c1OC(C)(C)C2`, “inactive”; for `Cc1ccc(O)cc1C`, “inactive”.

For the compound `N#Cc1cc([N+](=O)[O-])ccc1N`, the compound was called inactive. On to `Nc1cc2c3c(c1)C(c1ccccc1)=N[C@@H](NC(=O)c1cccnc1)C(=O)N3CC2`, for which the compound was called inactive. Same read-out and setting: for `CCOc1ccc(C(C)(C)COCc2cccc(Oc3ccccc3)c2)cc1` the value was “inactive”; for `CN(C)C(=O)Cl`, “inactive”; for `Cc1ccc(N)cc1N`, “inactive”. On the same count and under the same terms, next, `COP(=O)(CCC(=O)NCO)OC`: “inactive”.

`CCCCc1ccc(O)cc1`: the AC50 was 139 µM (active). On to `CCOP(=S)(OCC)SCSCC`, for which the compound was called inactive. Same read-out and setting: for `CNC(=O)Oc1ccc(N(C)C)c(C)c1` the value was “inactive”; for `CC(O)C(F)(F)C(F)(F)F` (stereo not given), “inactive”. For `OCC(F)(F)OC(F)(F)C(F)(F)OC(F)(F)C(F)(F)OC(F)(F)F`, the AC50 is 75.6 µM (active) and the outcome was inactive. Take `COCCOCCO`: the result was inactive. For the compound `CCN(CC)C1CCCCC1`, the outcome was inactive. Consider `CCCCN(CCCC)N=O`, for which the outcome was inactive. `CSC(C)(C)C=NO`: the result was inactive. In the case of `O=P1(N(CCCl)CCCl)NCCCO1` (stereo not given), the compound was called inactive. Same read-out and setting: next, `CCCCOCC1CO1` (stereo not given): “inactive”; `NNC(N)=S`: “inactive”. Still for that read-out and setting: for `Cc1c([N+](=O)[O-])cc2c(c1[N+](=O)[O-])C(C)(C)CC2(C)C` the value was “inactive”; for `Cc1ccc([N+](=O)[O-])cc1C`, “inactive”. Regarding `Cc1cccc(N)c1`, the call was inactive. The same measure, in the same setting: for `c1ccc(OP(Oc2ccccc2)Oc2ccccc2)cc1` the value was “inactive”.

Take `c1ccc2c(c1)Nc1ccccc1S2`: the compound was classed as inactive.

`CC1(C)CN=C(NN=C(/C=C/c2ccc(C(F)(F)F)cc2)/C=C/c2ccc(C(F)(F)F)cc2)NC1`: the AC50 is 18 µM (active).

Turning to `O=C(O)C(Cl)Cl`, the compound was called inactive.
